# What was measured:
# Test in all cases: cross-link between two proteins; affinity purification or IP with mass spectrometry; cross-linking mass spectrometry
# [1] = target: Ribosomal RNA-processing protein 15 (UniProt Q06511)
# [2] = target: Ribosome biogenesis protein BRX1 (UniProt Q08235)
# [3] = target: Ribosome biogenesis protein NSA1 (UniProt P53136)
# [4] = target: Ribosome biogenesis protein SSF1 (UniProt P38789)
# [5] = target: Ribosome production factor 1 (UniProt P38805)
# Ribosome production factor 1, P38805, sequence (P38805 whole entry): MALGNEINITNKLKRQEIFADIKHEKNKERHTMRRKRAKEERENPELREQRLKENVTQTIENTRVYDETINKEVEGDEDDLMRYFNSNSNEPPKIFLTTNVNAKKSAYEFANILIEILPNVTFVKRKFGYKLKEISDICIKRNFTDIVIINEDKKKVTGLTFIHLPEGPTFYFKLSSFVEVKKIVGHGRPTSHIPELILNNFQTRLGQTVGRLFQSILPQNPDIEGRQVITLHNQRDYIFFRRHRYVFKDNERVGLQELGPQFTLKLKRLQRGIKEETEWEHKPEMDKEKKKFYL
# Ribosome biogenesis protein SSF1, P38789, sequence (P38789 whole entry): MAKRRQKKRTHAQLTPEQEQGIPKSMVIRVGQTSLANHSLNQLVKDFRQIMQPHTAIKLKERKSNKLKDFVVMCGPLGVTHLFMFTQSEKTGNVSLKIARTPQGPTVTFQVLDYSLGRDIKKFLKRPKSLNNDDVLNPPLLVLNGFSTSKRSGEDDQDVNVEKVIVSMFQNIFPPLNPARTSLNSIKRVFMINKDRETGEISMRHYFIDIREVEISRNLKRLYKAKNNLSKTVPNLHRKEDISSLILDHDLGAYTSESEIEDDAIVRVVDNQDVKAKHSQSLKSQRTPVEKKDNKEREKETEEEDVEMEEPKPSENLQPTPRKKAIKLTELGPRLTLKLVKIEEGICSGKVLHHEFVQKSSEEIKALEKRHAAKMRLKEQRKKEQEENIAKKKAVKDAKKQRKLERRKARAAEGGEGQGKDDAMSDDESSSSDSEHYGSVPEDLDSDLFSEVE
# UniProt Q08235, sequence (Q08235 whole entry): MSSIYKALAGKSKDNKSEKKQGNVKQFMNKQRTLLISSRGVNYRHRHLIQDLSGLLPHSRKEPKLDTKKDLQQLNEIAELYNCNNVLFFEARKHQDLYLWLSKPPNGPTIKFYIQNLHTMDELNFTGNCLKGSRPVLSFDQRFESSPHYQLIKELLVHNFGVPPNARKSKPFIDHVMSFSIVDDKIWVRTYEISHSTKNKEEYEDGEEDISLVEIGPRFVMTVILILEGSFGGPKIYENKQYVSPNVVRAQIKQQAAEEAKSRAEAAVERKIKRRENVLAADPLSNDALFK
# UniProt Q06511, sequence (Q06511 whole entry): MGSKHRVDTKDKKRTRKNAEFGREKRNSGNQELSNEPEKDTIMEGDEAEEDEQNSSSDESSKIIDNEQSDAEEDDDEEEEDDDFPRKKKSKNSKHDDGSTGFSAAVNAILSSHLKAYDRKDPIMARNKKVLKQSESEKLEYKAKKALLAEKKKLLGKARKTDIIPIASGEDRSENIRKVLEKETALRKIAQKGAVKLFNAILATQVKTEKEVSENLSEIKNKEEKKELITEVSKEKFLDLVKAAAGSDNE
# UniProt P53136, sequence (P53136 whole entry): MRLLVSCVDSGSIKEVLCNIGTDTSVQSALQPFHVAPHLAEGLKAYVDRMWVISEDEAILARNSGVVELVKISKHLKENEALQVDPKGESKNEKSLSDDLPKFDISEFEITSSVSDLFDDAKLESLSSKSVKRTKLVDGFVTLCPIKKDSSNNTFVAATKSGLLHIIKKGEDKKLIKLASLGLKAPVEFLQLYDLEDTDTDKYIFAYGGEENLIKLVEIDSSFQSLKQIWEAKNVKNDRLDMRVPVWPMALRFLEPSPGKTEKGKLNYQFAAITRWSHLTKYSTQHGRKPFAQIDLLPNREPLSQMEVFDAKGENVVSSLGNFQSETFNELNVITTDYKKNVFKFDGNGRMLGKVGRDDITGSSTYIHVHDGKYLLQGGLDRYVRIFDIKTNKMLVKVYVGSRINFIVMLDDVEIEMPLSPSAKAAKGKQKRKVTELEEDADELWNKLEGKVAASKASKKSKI
substance,measurement,setting,value
"Ribosome biogenesis protein SSF1, P38789",listed as a hit,[1],yes
same,listed as a hit,[2],yes
"Ribosome production factor 1, P38805",listed as a hit,[3],yes
"Large ribosomal subunit protein uL29A, P0CX84",listed as a hit,[4],yes
"Large ribosomal subunit protein uL22A, P05740",listed as a hit,[5],yes
